# Results taken from PubChem BioAssay (NCI).
# This is part of a sample that, as a whole, favours compounds with a hit. Of some 83,000 tested, about 20% had one in any assay.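 Percent growth is the endpoint: 0 to 100 indicates growth inhibition (40 means 60% inhibition), 0 means no net growth, and negative values indicate cell death.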 A number with no mark means an inactive call. Calls of active or inactive are those of the source. The calls were made as follows: active = growth percent below 10; inactive = the rest.
# Tested on: HL-60(TB) leukemia
# Assay: NCI-60 one-dose screen, 48 h (100 = growth as untreated, 0 = no growth, -100 = all killed)
# Conditions: 10 µM unless noted
row,SMILES,growth
1,Cc1cc(C(=O)Nc2cc(Nc3ncccc3-c3ncnc4nc[nH]c34)ccc2F)cc(C(C)(C)C#N)c1,26.4%
2,Cc1nc(-c2cn3c(n2)-c2ccc(-c4cnn(C(C)(C)C(N)=O)c4)cc2OCC3)n(C(C)C)n1,35.7%
3,Cc1nc(-n2[nH]c(=O)ccc2=O)sc1N=Nc1ccccc1,98%
4,Cc1cc(C(C#N)c2ccc(Cl)cc2)c(Cl)cc1NC(=O)c1cc(I)cc(I)c1O (stereo not given),17.4%
5,Nc1nc(N)c2c(n1)NC(c1cccc(Nc3ccnc4cc(C(F)(F)F)ccc34)c1)CC(c1ccc(Cl)cc1)=N2 (stereo not given),34.3%
6,CCC(C)(C)C(=O)O[C@H]1C[C@@H](C)C=C2C=C[C@H](C)[C@H](CC[C@@H]3CC(SCCN)CC(=O)O3)[C@H]21 (stereo not given in full),37.6%
7,O=C(Nc1ccc(C2=NCCCN2)cc1)c1ccc(C(=O)Nc2ccc(C3=NCCCN3)cc2)nc1,79%
8,O=C(/C(Cl)=N/O)c1ccc(-c2ccccc2)cc1,69.2%
9,COc1cccc(N=Nc2cccc(OC)c2)c1,66.9%
10,O=C(O)c1ccnc(Br)c1,96.5%
11,O=C(O)c1c([N+](=O)[O-])cnc2ccccc12,92.4%
12,Nc1n[nH]c2cccc(C#Cc3cccc(C(=O)Nc4cccc(C(F)(F)F)c4)c3)c12,30.4%
13,C=C[C@@H]1C[C@H](O)Cc2c(C)cc(C)cc2N1,-16.4% (active)
14,Cc1cc2nc3c4cc(C=O)ccc4n(CCN(C)C)c3nc2cc1C,16.9%
15,Cc1c2ccncc2c(C)c2c1c1ccccc1n2CCCCCC(=O)O,104%
16,CN(C)c1ccc(/C=C/c2ccnc3ccccc23)cc1,12.6%
17,COc1cccc(Cc2nn3cc(-c4ccccc4)nc3s2)c1,69.9%
18,COc1ccccc1CNCCCN1C(=O)c2ccc3c4c(ccc(c24)C1=O)C(=O)N(CCCNCCCCN)C3=O,-42% (active)
19,CCCc1nc2ccccn2c1Nc1ccc(C(=O)NO)cc1,111%
20,CCOc1cc(N)ccc1C(=O)NCCCN(CC)CC,70.2%

row,SMILES,growth
1,COc1cc(/C=C2\CCCC3=C2N=C2SC=NN2C3c2cc(OC)c(OC)c(OC)c2)cc(OC)c1OC (stereo not given),-1.19% (active)
2,CC(C)(C)OC(=O)CC1(O)CCCCC1,106%
3,COc1ccc(C(=O)C2=CC(=O)C(=O)C2)cc1OC,110%
4,CC(OC(=O)Nc1cccc(Cl)c1)C(=O)O (stereo not given),90.2%
5,COc1ncnc2c(-c3ccccc3)cn(COCc3ccccc3)c12,53.1%
6,COc1ccc2[nH]cc(-c3nc(-c4cn(C)c5ccncc45)cs3)c2c1,82.3%
7,Cc1ccc(C2=Nc3c(N)nc(N)nc3NC(c3cccc(Nc4ccnc5cc(C(F)(F)F)ccc45)c3)C2)cc1 (stereo not given),-11.3% (active)
8,CNC(=O)c1cncc(Cn2nc(C)c(NC(=O)c3ccc(COc4ccc(C(F)(F)F)cc4C)cc3)c2C)c1,63.6%
9,CC(C)(C)n1cc(-c2ccnc(NCCCNS(=O)(=O)c3cccc(F)c3)c2)c(-c2cccc(O)c2)n1,35.4%
10,N#Cc1c(-c2ccccc2)nc(SCC(=O)Nc2nc(-c3ccc(Cl)cc3)cs2)[nH]c1=O,96.1%
11,COc1ccc(/C=C/C(=O)/C=C/c2cc3ccc(Cl)cc3[nH]c2=O)cc1,71%
12,Cc1ccc(-c2c(Br)c(OC(=O)CO[C@@H]3C[C@H](C)CC[C@H]3C(C)C)c(-c3ccc(C)cc3C)c(Br)c2OC(=O)CO[C@H]2C[C@@H](C)CC[C@@H]2C(C)C)c(C)c1,101%
13,CCOC(=O)c1cc(C(=O)c2cc(OC)cc(OC)c2)n2ncccc12,-21.7% (active)
14,COc1ccc(/C(C#N)=C/c2nc3c(N4CCOCC4)nc(Cl)nc3n2C)cc1OC,-28% (active)
15,CC1=C2[C@@H](CC1)[C@]1(C)O[C@@](C(C)C)(C[C@H]1OC(=O)CO)[C@H]2OC(=O)C1CC1c1ccccc1 (stereo not given in full),89.8%
16,O=C1/C(=C/c2ccccc2)SC(=Nc2ccccc2)N1Nc1ccccc1,-7.82% (active)
17,O=C1/C(=C/c2ccccc2)CN(C(=O)CCN2CCC(=NO)CC2)C/C1=C\c1ccccc1,5.03% (active)
18,Fc1cc(C(F)(F)F)ccc1-c1cncnc1NC1CCCCCC1,86.4%
19,O=C1OC(c2ccc(Cl)c(Cl)c2)=C/C1=C/c1cccc([N+](=O)[O-])c1,103%
20,Cc1ccccc1SSc1ccccc1C,99.6%
